Among the data in PubChem BioAssay are composite z-score and z-score values, retold here.

Molecules are shown by their SMILES. The source made the active and inactive calls.

For test [1], the system named is PRMT1 (protein arginine N-methyltransferase 1). Kind of test: small molecules binding arginine methyltransferase PRMT1 – biochemical, small-molecule microarray, 635 nm fluorescence, primary screen (AID 1088).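 Also: binding of Prmt1 protein to compounds spotted on small-molecule microarray slides.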 The following applies: higher = more signal.
The nature of test [2]: growth effects on S. cerevisiae YJM789 – YJM789 clinical isolate, OD600, 24 h, basal, primary screen (AID 1089).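 Also: growth of clinical yeast isolate S. cerevisiae YJM 789 seeded 1000 cells per well; test concentration not given here.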 The following applies: higher = more signal, called active from +8 up or from −8 down.
Test [3] is described as follows: S. pombe growth modifiers, basal conditions – strain 972, OD600, 24 h, no modulator, primary screen (AID 1090).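 Also: basal condition with compound alone and no growth modifier present; test concentration not given here.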 Conditions: S. pombe 972 growth, higher = more signal, called active from +8 up or from −8 down.
The nature of test [4]: budding yeast growth modifiers under rapamycin – strain BY4716, OD600, 96 h, primary screen (AID 1091). Also: test concentration not given here. Conditions: S. cerevisiae BY4716 + rapamycin, higher = more signal, called active from +8 up or from −8 down.
For test [5], the target named is Torsin-1A-interacting protein 2 (Homo sapiens) (UniProt Q8NFQ8). The test is described as follows: small molecules binding lysate-expressed LULL1 – cell lysate, human LULL1 lysate, 635/667 nm fluorescence, primary screen (AID 1092).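 Also: probe is lysate of COS7 cells overexpressing human LULL1; score merges per-feature 667 nm fluorescence with signal-to-noise.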 Conditions: small-molecule microarray, hLULL1 lysate binding, 635 nm fluorescence; higher = more signal.
Sequence of Torsin-1A-interacting protein 2 (Homo sapiens) (Q8NFQ8 whole entry, looked up): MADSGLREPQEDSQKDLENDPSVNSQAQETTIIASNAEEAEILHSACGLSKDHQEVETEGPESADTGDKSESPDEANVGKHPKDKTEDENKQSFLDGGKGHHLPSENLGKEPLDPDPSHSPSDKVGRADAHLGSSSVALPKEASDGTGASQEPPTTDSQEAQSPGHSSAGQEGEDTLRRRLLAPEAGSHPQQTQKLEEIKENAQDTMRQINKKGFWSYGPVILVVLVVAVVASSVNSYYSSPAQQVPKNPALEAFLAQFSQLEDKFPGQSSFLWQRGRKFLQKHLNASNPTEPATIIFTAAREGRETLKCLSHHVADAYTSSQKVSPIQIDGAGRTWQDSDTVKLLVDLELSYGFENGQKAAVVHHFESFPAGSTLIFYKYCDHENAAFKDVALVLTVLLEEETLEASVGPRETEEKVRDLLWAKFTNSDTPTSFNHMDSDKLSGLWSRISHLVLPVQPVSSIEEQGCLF
Test [6] is described as follows: optical density change of DRC41 E. coli – strain DRC41, OD650, 24 h, E. coli filamentation project, primary screen (AID 1093).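 Also: MC1000 strain lacking acrAB efflux and sulA so SOS filamentation is blocked; test concentration not given here.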 The following applies: E. coli DRC41 growth, higher = more signal, called active from +8 up or from −8 down.
Test [7] in a line: probe aLefty2 binding to arrayed compounds – biochemical, biotinylated probe, 635/667 nm fluorescence, primary screen (AID 1094).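 Also: score merges spot fluorescence near 667 nm with spot signal-to-noise ratio.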 Conditions: small-molecule microarray, higher = more signal.
Test [8] concerns Noggin (protein binding on small-molecule microarray). The test is described as follows: small molecules binding Noggin protein – biochemical, 635/667 nm fluorescence, primary screen (AID 1095).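 Also: score merges 667 nm feature fluorescence with signal to noise over triplicate slides.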 The following applies: 635 nm fluorescence, higher = more signal.
Test [9] concerns the target Neurogenic locus notch homolog protein 3 (Homo sapiens) (UniProt Q9UM47). The test is described as follows: small molecules binding NOTCH3 protein – biochemical, 635/667 nm fluorescence, primary screen (AID 1096). The following applies: small-molecule microarray, 635 nm fluorescence, higher = more signal.
Test [10] in a line: probe aEGFR binding to arrayed compounds – biochemical, biotinylated probe, 635/667 nm fluorescence, primary screen (AID 1097).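 Also: probe is a biotinylated anti-EGFR antibody binding compounds printed on slides; score combines fluorescence near 667 nm and signal to noise of each spot.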 The following applies: small-molecule microarray, higher = more signal.

Sequence of Neurogenic locus notch homolog protein 3 (Homo sapiens) (Q9UM47 whole entry, looked up): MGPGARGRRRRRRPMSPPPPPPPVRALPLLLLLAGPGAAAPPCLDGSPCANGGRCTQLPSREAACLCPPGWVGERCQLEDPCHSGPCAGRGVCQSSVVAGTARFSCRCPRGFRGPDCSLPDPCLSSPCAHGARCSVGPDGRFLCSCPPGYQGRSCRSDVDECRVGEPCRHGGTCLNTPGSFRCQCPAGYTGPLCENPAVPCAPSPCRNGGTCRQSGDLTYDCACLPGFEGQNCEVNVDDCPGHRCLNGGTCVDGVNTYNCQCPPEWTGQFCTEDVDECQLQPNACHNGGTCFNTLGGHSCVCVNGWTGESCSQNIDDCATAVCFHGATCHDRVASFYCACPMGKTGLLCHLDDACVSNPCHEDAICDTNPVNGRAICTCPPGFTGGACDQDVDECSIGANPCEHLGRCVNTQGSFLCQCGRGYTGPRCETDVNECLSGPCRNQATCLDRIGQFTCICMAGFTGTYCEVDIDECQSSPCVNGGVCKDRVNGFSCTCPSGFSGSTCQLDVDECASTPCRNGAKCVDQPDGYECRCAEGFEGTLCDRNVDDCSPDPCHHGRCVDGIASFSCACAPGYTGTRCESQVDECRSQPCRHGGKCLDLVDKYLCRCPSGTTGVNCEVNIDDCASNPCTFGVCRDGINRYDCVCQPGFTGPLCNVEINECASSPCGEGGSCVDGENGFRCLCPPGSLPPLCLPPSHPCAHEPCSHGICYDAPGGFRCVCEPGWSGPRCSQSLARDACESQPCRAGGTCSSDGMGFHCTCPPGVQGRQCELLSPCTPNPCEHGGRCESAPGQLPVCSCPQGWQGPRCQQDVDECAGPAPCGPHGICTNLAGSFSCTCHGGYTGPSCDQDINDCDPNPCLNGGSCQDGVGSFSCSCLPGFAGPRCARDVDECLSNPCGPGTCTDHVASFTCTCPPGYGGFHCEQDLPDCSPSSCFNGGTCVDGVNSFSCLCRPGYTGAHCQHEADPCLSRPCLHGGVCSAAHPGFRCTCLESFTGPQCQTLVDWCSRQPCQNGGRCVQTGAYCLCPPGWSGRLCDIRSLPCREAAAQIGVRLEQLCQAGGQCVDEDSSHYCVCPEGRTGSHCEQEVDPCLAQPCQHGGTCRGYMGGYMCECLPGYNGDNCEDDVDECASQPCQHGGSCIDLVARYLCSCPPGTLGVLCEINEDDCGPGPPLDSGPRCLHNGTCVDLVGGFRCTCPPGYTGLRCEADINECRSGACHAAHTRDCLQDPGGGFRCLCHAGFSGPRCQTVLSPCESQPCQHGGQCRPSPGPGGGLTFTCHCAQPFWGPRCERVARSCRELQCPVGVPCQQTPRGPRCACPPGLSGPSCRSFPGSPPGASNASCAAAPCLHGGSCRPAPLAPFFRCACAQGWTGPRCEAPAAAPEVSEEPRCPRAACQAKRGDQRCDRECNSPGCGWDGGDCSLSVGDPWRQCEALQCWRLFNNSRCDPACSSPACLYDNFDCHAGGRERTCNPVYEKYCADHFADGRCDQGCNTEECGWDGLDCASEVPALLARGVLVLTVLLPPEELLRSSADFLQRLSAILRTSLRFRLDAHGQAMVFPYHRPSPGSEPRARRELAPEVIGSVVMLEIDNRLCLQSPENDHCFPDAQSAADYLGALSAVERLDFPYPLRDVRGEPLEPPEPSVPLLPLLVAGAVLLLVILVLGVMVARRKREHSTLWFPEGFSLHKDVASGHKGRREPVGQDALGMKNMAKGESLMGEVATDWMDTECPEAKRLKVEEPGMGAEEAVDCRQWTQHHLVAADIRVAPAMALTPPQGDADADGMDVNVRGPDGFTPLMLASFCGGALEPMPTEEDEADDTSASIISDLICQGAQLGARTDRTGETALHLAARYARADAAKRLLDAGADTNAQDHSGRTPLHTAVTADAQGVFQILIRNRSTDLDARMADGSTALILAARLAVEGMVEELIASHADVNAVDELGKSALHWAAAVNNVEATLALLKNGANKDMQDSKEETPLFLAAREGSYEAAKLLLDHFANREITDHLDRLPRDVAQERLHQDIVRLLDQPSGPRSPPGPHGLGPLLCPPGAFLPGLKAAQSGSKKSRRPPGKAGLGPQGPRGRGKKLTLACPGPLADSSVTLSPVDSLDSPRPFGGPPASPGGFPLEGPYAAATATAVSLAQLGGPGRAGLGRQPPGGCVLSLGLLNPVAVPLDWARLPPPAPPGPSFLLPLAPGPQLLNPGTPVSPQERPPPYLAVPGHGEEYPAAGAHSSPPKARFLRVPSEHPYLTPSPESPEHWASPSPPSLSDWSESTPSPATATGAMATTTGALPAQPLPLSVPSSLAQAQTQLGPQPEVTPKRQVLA

For `C[C@]1(C(=O)NC2CC2)c2ccccc2C(=O)N(Cc2cc(C(F)(F)F)cc(C(F)(F)F)c2)[C@H]1c1ccc(CO)cc1`, the composite z-score in test [1] was 1.38; in test [5], 1.32; in test [7] it was 0.0868; in test [8] it was 0.829; in test [9], 0.967; in [10], -0.0013. In addition, the z-score in test [2] was 0.412 (inactive); in test [3] it was -1.05 (inactive); in test [4], -0.0211 (inactive); in test [6], 1.08 (inactive).
Turning to `C=C(COC)/C(=C/C[C@H](OC(=O)c1ccncc1)c1ccc(OCCO)cc1)c1cnc2ccccc2c1`, the composite z-score was 1.53 in test [1]; 3.13 in [5]; -0.0094 in test [7]; 1.39 in test [8]; 1.05 in [9]; 0.0176 in test [10]. For the same compound, the z-score in test [2] is -0.922 (inactive); in test [3] it was -1.39 (inactive); in test [4] it was 0.0294 (inactive); in test [6] it was -0.124 (inactive).
On to `CC(C)(C)OC(=O)CC[C@@]12N=C(c3ccc(OCCCO)cc3)O[C@@H]1c1ccccc1N(CCS(=O)(=O)c1ccccc1)C2=O`, for which the composite z-score in test [1] is 1.07; in test [5] it was 2.48; in test [7], 0.193; in test [8] it was 0.427; in [9], 0.784; in [10] it was -0.0679. The z-score in test [2] is -0.0877 (inactive); in [3], 0.326 (inactive); in test [4] it was 0.0825 (inactive); in test [6] it was 1.68 (inactive).
As to `COc1ccc(C(O)C2C=CC3C(=O)NC(=O)C3N2Nc2ccccn2)c2ccccc12` (stereo not given), the composite z-score is -0.385 in [1]; 1.02 in test [5]; -0.132 in test [7]; -0.127 in [8]; 0.223 in test [9]; -0.107 in [10]. In addition, the z-score was -0.327 (inactive) in test [2], -0.0861 (inactive) in [3], 0.188 (inactive) in test [4] and -0.794 (inactive) in test [6].
Consider `COCCOC(=O)N1C(=O)[C@@]2(c3cc(C#CC4=CCCCC4)ccc31)[C@H](C(=O)Nc1nc3ccccc3s1)[C@H]1C(=O)O[C@H](c3ccccc3)[C@H](c3ccccc3)N1[C@@H]2c1ccccc1OCCO`, for which the composite z-score stood at 1.55 in test [1]; 2.15 in test [5]; 0.255 in test [7]; 0.883 in test [8]; 1.07 in test [9]; 0.411 in test [10]. The z-score in [2] was 1.25 (inactive); in test [3], 0.812 (inactive); in test [4], 3.25 (inactive); in test [6] it was 0.859 (inactive).
For `COc1ccc(C#Cc2ccc3c(c2)[C@]2(C(=O)N3)[C@H](c3ccccc3OCCO)N3[C@H](c4ccccc4)[C@H](c4ccccc4)OC(=O)[C@H]3[C@@H]2C(=O)O)cc1`, the composite z-score was found to be 1.54 in [1]; 3.09 in test [5]; 0.111 in test [7]; 1.11 in [8]; 1.03 in test [9]; 0.122 in test [10]. Also, the z-score is 3.22 (inactive) in [2], 1.13 (inactive) in test [3], 0.629 (inactive) in test [4] and 0.0706 (inactive) in test [6].
With `COc1ccc([Si](C)(C)[C@@H]2[C@@H](CCO)O[C@]3(C(=O)N(Cc4ccc(N5C(=O)COc6ccccc65)cc4)c4ccccc43)[C@H]2C)cc1`, the composite z-score is 1.5 in [1]; 2.44 in test [5]; -0.0375 in [7]; 1.17 in test [8]; 0.767 in test [9]; 0.0192 in [10]. The z-score in test [2] is 3.6 (inactive); in test [3], -0.0953 (inactive); in [4] it was 35.7 (active); in test [6], 0.49 (inactive).
In the case of `NCCCCCNC(=O)[C@@H]1C[C@@H]2C(=O)N[C@@H](Cc3ccccc3)C(=O)N2[C@@H]1c1cccc(OCCO)c1`, the composite z-score in test [1] is 0.715; in test [5] it was 1.8; in [7], -0.0075; in test [8], 0.363; in test [9], -0.448; in [10], -0.218. In addition, the z-score in test [2] is 0.653 (inactive); in test [3] it was -0.175 (inactive); in test [4], 0.68 (inactive); in [6], -0.47 (inactive).
With `CC(C)OC(=O)C=C1C[C@@H](c2ccccc2C(F)(F)F)O[C@@H](c2ccccc2C(F)(F)F)O1`, the composite z-score in test [1] was 0.494; in [5] it was 0.675; in test [7], -0.145; in test [8] it was 0.134; in test [9] it was 0.266; in test [10], -0.0776. The z-score in test [2] is -0.317 (inactive); in test [3], 1.17 (inactive); in test [4] it was 1.38 (inactive); in test [6] it was -0.952 (inactive).
In the case of `O=C1OCCC/C=C\[C@H]2OC34C=CCN(Cc5ccccc5)C(=O)[C@H]3N(CCCCCCO)C(=O)[C@@H]4C12` (stereo not given in full), the composite z-score in [1] was -0.197; in test [5] it was 2.24; in test [7] it was 0.0359; in [8] it was -2.14; in test [9], -0.927; in [10], -0.237. The z-score in [2] was 0.464 (inactive); in [3], -0.431 (inactive); in test [4], 0.0977 (inactive); in test [6], 0.991 (inactive).
Regarding `COc1cc(OC)c(C(O)C2C=CC3C(=O)NC(=O)C3N2Nc2ccc(Cl)cc2Cl)cc1Br` (stereo not given), the composite z-score in test [1] is 0.743; in [5] it was 3.34; in test [7], 0.277; in [8], -0.48; in [9], 0.541; in test [10] it was 0.0009. In addition, the z-score in test [2] was -18.8 (active); in test [3], 0.109 (inactive); in test [4] it was -0.55 (inactive); in [6], -1.99 (inactive).
With `CCOC(=O)C[C@H]1[C@H](OC(=O)c2ccc(C(=O)c3ccccc3)cc2)[C@@H](NC(=O)c2ccc(-c3ccccc3)cc2)c2cc(OCCCO)ccc2N1C(=O)c1ccccc1`, the composite z-score is 1.36 in [1]; 1.45 in [5]; -0.221 in [7]; 0.421 in test [8]; 1.03 in test [9]; 0.0911 in test [10]. Also, the z-score is -0.575 (inactive) in test [2], -0.34 (inactive) in test [3], -0.169 (inactive) in test [4] and -0.83 (inactive) in test [6].
Consider `COC(=O)[C@@]1(Cc2ccc(OC)cc2)[C@H]2c3cc(C(=O)N(C)C)n(CCN4CNCC4=O)c3C[C@H]2CN1C(=O)c1ccccc1`, for which the composite z-score was -1.13 in test [1]; 0.324 in test [5]; -0.0877 in [7]; 0.788 in test [8]; -0.325 in test [9]; 0.107 in [10]. Moreover, the z-score in test [2] was -0.693 (inactive); in [3], 0.687 (inactive); in [4], -0.567 (inactive); in [6] it was 0.288 (inactive).
In the case of `CC(C)c1ccc(NN2C(C(O)c3cc(C(F)(F)F)cc(C(F)(F)F)c3)C=CC3C(=O)N(c4ccccc4)C(=O)C32)cc1` (stereo not given), the composite z-score in [1] is 0.353; in [5], 3.22; in test [7] it was -0.0831; in test [8], -0.722; in test [9] it was 0.245; in test [10] it was -0.152. Also, the z-score in test [2] was 0.89 (inactive); in test [3], 0.183 (inactive); in test [4] it was 3.38 (inactive); in test [6], -2.08 (inactive).
On to `O=C1OCC=C[C@H]2OC34C=CCN(c5ccc6ccccc6c5)C(=O)[C@H]3N(CCCCCCO)C(=O)[C@@H]4[C@@H]12` (stereo not given in full), for which the composite z-score in test [1] was -0.518; in [5], 2.62; in [7] it was -0.0493; in [8] it was -1.33; in test [9], -0.435; in test [10], -0.256. Besides, the z-score in [2] was -0.966 (inactive); in test [3] it was -0.715 (inactive); in [4], -0.806 (inactive); in [6], -0.133 (inactive).
Consider `COC(=O)[C@@]1(Cc2ccc(OC)cc2)[C@H]2c3cc(C(=O)N(C)C)n(Cc4cccc5ccccc45)c3C[C@H]2CN1C(=O)c1ccccc1`, for which the composite z-score was found to be 0.219 in test [1]; 2.78 in test [5]; 1.07 in test [7]; 0.841 in test [8]; 0.481 in test [9]; 0.92 in [10]. For the same compound, the z-score is -0.386 (inactive) in test [2], 0.514 (inactive) in [3], 1.46 (inactive) in test [4] and -0.223 (inactive) in test [6].
As for `COCCn1c(C(=O)N2CCCC2)cc2c1C[C@H]1CN(C(=O)c3ccccc3)[C@@](Cc3ccc(F)cc3)(C(=O)OC)[C@@H]21`, the composite z-score was found to be 1.12 in test [1]; 3.84 in [5]; 0.166 in test [7]; 0.126 in [8]; 0.583 in test [9]; 0.0843 in test [10]. Moreover, the z-score in [2] is -0.339 (inactive); in [3] it was 0.0582 (inactive); in test [4] it was -0.0799 (inactive); in test [6], -0.191 (inactive).
